Source: PubChem BioAssay (EPA / NIEHS)
“And” between values parts separate entries of the source, which are not always exact repeats. Equal values may be shown once. A structure can be active in one record and inactive in another. The source made the active and inactive calls. Rule for the calls: active = hit-call score of the fitted dose curve at least 0.9, where 1 is the maximum; inactive = score below 0.9.

assay: ATG_TA_CIS: Attagene CIS-FACTORIAL HepG2 Assay for human TA Basal Promoter (AID 2282964); details: HepG2 Attagene CIS-factorial TA basal promoter reporter; actives raise or lower the signal
Procedure, shortened: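 Fluorescence from labelled RT-PCR reporter fragments, separated by capillary electrophoresis, gives the signal. Cells: HepG2 transiently carrying multiple reporter units, 24 h chemical dosing. Gain or loss relative to DMSO.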

Structure (SMILES) | outcome | AC50
COc1cc(-c2ccc(N)c(OC)c2)ccc1N | inactive | 
CCSC(C)CC1CC(=O)C(C(CC)=NOC/C=C/Cl)=C(O)C1 (centres undefined) | inactive | 
CC(=O)C=C(C)C | inactive | 
CCC(=O)c1ccccc1 | inactive | 
CN(C)N=O | inactive | 
CCc1ccccc1N | inactive | 
BrCCBr | inactive | 
C[C@]12CC[C@H](O)CC1=CC[C@@H]1[C@@H]2CC[C@]2(C)C(=O)CC[C@@H]12 | inactive | 
Nc1cccc2ccccc12 | inactive | 
O=Cc1cccc(Oc2ccccc2)c1 | inactive | 
O=CC=O | inactive | 
CCC[CH2][Sn]([CH2]CCC)([CH2]CCC)[O]C(=O)c1ccccc1 | inactive | 
O=[N+]([O-])c1ccc2c3c(cccc13)CC2 | inactive | 
C[C@H]1O[C@@H](O[C@H]2[C@@H](O)C[C@H](O[C@H]3[C@@H](O)C[C@H](O[C@H]4CC[C@@]5(C)[C@H](CC[C@@H]6[C@@H]5CC[C@]5(C)[C@@H](C7=CC(=O)OC7)CC[C@]65O)C4)O[C@@H]3C)O[C@@H]2C)C[C@H](O)[C@@H]1O | inactive | 
O=C/C=C/c1ccccc1 | inactive | 
Clc1ccc(C2(Cn3cncn3)CC(Br)CO2)c(Cl)c1 (centres undefined) | inactive | 
Clc1ccc(COC(Cn2ccnc2)c2ccc(Cl)cc2Cl)cc1 (centres undefined) | inactive | 
CCCCCCCCC(=O)NCc1ccc(O)c(OC)c1 | inactive | 
Nc1ccc(-c2ccc(N)c(Cl)c2)cc1Cl | inactive | 
CCC1(c2ccc(N)cc2)CCC(=O)NC1=O (centres undefined) | inactive | 

Structure (SMILES) | outcome | AC50
Oc1ccc(-c2ccccc2)cc1 | inactive | 
CCCCCCCCCl | inactive | 
CC(=O)[O][Hg][c]1ccccc1 | inactive | 
O=C(O)C(Cl)(Cl)Cl | inactive | 
CC(C)(c1ccccc1)c1ccc(O)c(C(C)(C)c2ccccc2)c1 | inactive | 
COC[C@H](C)N(C(=O)CCl)c1c(C)csc1C | inactive | 
CC(=[OH+])/C=C(/C)[O-].CC(=[OH+])/C=C(/C)[O-].CC(=[OH+])/C=C(/C)[O-].[Fe] | inactive | 
CCCCCCCCc1ccc(O)cc1 | inactive | 
C[C@H]1CCCC(=O)CCC/C=C/c2cc(O)cc(O)c2C(=O)O1 | inactive | 
O=C(O)C(F)(F)C(F)(F)C(F)(F)C(F)(F)C(F)(F)C(F)(F)C(F)(F)C(F)(F)C(F)(F)C(F)(F)F | inactive | 
Cc1ccc2ccccc2c1C | inactive | 
O=S(=O)(c1ccc(Cl)cc1)c1ccc(Cl)cc1 | inactive | 
CC(C)(C)c1cc(O)ccc1O |  | 138 µM (active)
COC(=O)Cc1ccccc1 | inactive | 
COC(=O)c1sccc1S(=O)(=O)NC(=O)Nc1nc(C)nc(OC)n1 | inactive | 
O=C(O)C(F)(F)C(F)(F)C(F)(F)C(F)(F)C(F)(F)C(F)(F)F | inactive | 
N#CCCO | inactive | 
C[C@]12CCC(=O)C[C@@H]1CC[C@@H]1[C@@H]2CC[C@]2(C)[C@@H](O)CC[C@@H]12 | inactive | 
CCc1ccccc1C | inactive | 

assay: ATG_TCF_b_cat_CIS: Attagene CIS-FACTORIAL HepG2 Assay for human T-Cell-Factor with beta-catenin (TCF/b-cat) (AID 2282965); details: HepG2 TCF/beta-catenin cis-reporter transcription, actives raise or lower the signal
Procedure, shortened: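 Endogenous transcription factor activity is captured through cis-promoter reporter constructs transiently introduced into human HepG2 liver cells. Induced reporter mRNA is measured after 24 h and fitted bidirectionally relative to DMSO.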

Structure (SMILES) | outcome | AC50
COc1cc(-c2ccc(N)c(OC)c2)ccc1N | inactive | 
CCSC(C)CC1CC(=O)C(C(CC)=NOC/C=C/Cl)=C(O)C1 (centres undefined) | inactive | 
CC(=O)C=C(C)C | inactive | 
CCC(=O)c1ccccc1 | inactive | 
CN(C)N=O | inactive | 
CCc1ccccc1N | inactive | 
BrCCBr | inactive | 
C[C@]12CC[C@H](O)CC1=CC[C@@H]1[C@@H]2CC[C@]2(C)C(=O)CC[C@@H]12 | inactive | 
Nc1cccc2ccccc12 | inactive | 
O=Cc1cccc(Oc2ccccc2)c1 | inactive | 
O=CC=O | inactive | 
CCC[CH2][Sn]([CH2]CCC)([CH2]CCC)[O]C(=O)c1ccccc1 | inactive | 
O=[N+]([O-])c1ccc2c3c(cccc13)CC2 | inactive | 
C[C@H]1O[C@@H](O[C@H]2[C@@H](O)C[C@H](O[C@H]3[C@@H](O)C[C@H](O[C@H]4CC[C@@]5(C)[C@H](CC[C@@H]6[C@@H]5CC[C@]5(C)[C@@H](C7=CC(=O)OC7)CC[C@]65O)C4)O[C@@H]3C)O[C@@H]2C)C[C@H](O)[C@@H]1O | inactive | 
O=C/C=C/c1ccccc1 | inactive | 
Clc1ccc(C2(Cn3cncn3)CC(Br)CO2)c(Cl)c1 (centres undefined) | inactive | 
Clc1ccc(COC(Cn2ccnc2)c2ccc(Cl)cc2Cl)cc1 (centres undefined) | inactive | 
CCCCCCCCC(=O)NCc1ccc(O)c(OC)c1 | inactive | 
Nc1ccc(-c2ccc(N)c(Cl)c2)cc1Cl |  | 4.63 µM (active)
CCC1(c2ccc(N)cc2)CCC(=O)NC1=O (centres undefined) | inactive | 

Structure (SMILES) | outcome | AC50
Oc1ccc(-c2ccccc2)cc1 | inactive | 
CCCCCCCCCl | inactive | 
CC(=O)[O][Hg][c]1ccccc1 | inactive | 
O=C(O)C(Cl)(Cl)Cl | inactive | 
CC(C)(c1ccccc1)c1ccc(O)c(C(C)(C)c2ccccc2)c1 | inactive | 
COC[C@H](C)N(C(=O)CCl)c1c(C)csc1C | inactive | 
CC(=[OH+])/C=C(/C)[O-].CC(=[OH+])/C=C(/C)[O-].CC(=[OH+])/C=C(/C)[O-].[Fe] | inactive | 
CCCCCCCCc1ccc(O)cc1 | inactive | 
C[C@H]1CCCC(=O)CCC/C=C/c2cc(O)cc(O)c2C(=O)O1 | inactive | 
O=C(O)C(F)(F)C(F)(F)C(F)(F)C(F)(F)C(F)(F)C(F)(F)C(F)(F)C(F)(F)C(F)(F)C(F)(F)F |  | 31.9 µM (active) and 13.1 µM (active)
Cc1ccc2ccccc2c1C | inactive | 
O=S(=O)(c1ccc(Cl)cc1)c1ccc(Cl)cc1 | inactive | 
CC(C)(C)c1cc(O)ccc1O |  | 119 µM (active)
COC(=O)Cc1ccccc1 | inactive | 
COC(=O)c1sccc1S(=O)(=O)NC(=O)Nc1nc(C)nc(OC)n1 | inactive | 
O=C(O)C(F)(F)C(F)(F)C(F)(F)C(F)(F)C(F)(F)C(F)(F)F | inactive | 
N#CCCO | inactive | 
C[C@]12CCC(=O)C[C@@H]1CC[C@@H]1[C@@H]2CC[C@]2(C)[C@@H](O)CC[C@@H]12 | inactive | 24.6 µM (active) and 23.6 µM (active)
CCc1ccccc1C | inactive | 
